Reference: PubChem BioAssay (Tox21)
Records with an inconclusive call do not appear. A number with no mark means an inactive call. Calls of active or inactive are those of the source. Calls follow the shape of the dose curve; as a rule, active = well fitted inhibition curve with a large enough effect in the repeat runs; inconclusive = weak or mixed curves; inactive = flat fitted curve, though single readings scatter.

Test: qHTS assay to identify small molecule HDAC inhibitors (AID 1259364); also: nearly all actives have a fitted effect of over 45% in size; as to activity change, negative = inhibition: top concentration of the series differs between compounds
Conditions: HCT-116 HDAC-Glo I/II luminescence, 2 h; series mostly up to 92.4 µM; activity change, negative = inhibition: at the top concentration
From the text: U.S. Tox21 Program National Center for Advancing Translational Sciences [NCATS] NIH Chemical Genomics Center [NCGC] U.S. Environmental Protection Agency [EPA] National Institutes of Environmental Health Sciences [NIEHS] National Toxicology Program [NTP] U.S. Food and Drug Administration [FDA] Tox21 Assay Overview: Histone deacetylases (HDACs) are a group of epigenetic enzymes that regulate gene expression by histone deacetylation. HDACs are capable of introducing epigenetic modifications and such aberrations contribute to the onset and progression of several human diseases, thus making HDACs a popular therapeutic target. For identifying endogenous class I/II HDAC inhibitors a homogenous, luminogenic HDAC I/II cell based assay was used to measure the relative activity of class I and II HDACs from cells. Wild type HCT-116 cells were used to screen Tox21 libraries for identifying class I/II HDAC inhibitors.
Tox21 Assay Protocol Summary: HCT-116 cells were dispensed at 1,500 per well in 5uL of culture medium into white solid bottom 1536-well plates (Greiner Bio-One, Monroe, NC) using a Multidrop Combi (Thermo Scientific, Waltham, MA) dispenser. The assay plates were incubated at 37 C and 5% CO2 for an overnight, and then 23nL of compounds dissolved in DMSO and positive control were transferred using a Pintool station (Wako, San Diego, CA). The assay plates were incubated at 37C and 5% CO2 for 2hr. After compound treatment, 4uL of HDAC-Glo reagent (Promega Corporation, Madison, WI) was added to each well of the assay plates using Flying Reagent Dispenser (FRD, Aurora Discovery, San Diego, CA) and incubated the assay plates at room temperature for 30min. The luminescence signal was quantified using a ViewLux plate reader (Perkin Elmer, Shelton, CT).
% is scaled to controls: 0 for no effect and ±100 for the full control effect; potency is read from the fitted curve at half-maximal effect.

SMILES | activity change, negative = inhibition | Potency
CCOc1ccc(Cc2nccc3cc(OCC)c(OCC)cc23)cc1OCC | 1.32% [at 42.5 µM] | –
CCOC(=O)[C@H](CCc1ccccc1)N[C@@H](C)C(=O)N(CC(=O)O)C1Cc2ccccc2C1 | -0.363% [at 42.5 µM] | –
CC(C)(C)CC(=O)OCC(=O)[C@@]1(O)CC[C@H]2[C@@H]3CCC4=CC(=O)C=C[C@]4(C)[C@H]3[C@@H](O)C[C@@]21C | 2.51% [at 42.5 µM] | –
CN1C(=O)N(c2ccccc2Br)Cc2cnc(Nc3ccc4c(c3)OCC(CO)O4)nc21 (stereo not given) | -13.4% | –
C=C/C(C)=C/C/C=C(\C)CCC=C(C)C | 0.0234% | –
CC1=C(CC=O)C(C)(C)CCC1 | 6.7% | –
O=C1NCCN1CCO | 3.9% | –
O=C1Cc2ccccc2N1c1c(Cl)cccc1Cl | -11.5% | –
O=[N+]([O-])c1ccc(Nc2ccc(Nc3ccccc3)c(S(=O)(=O)O)c2)c([N+](=O)[O-])c1 | -3.79% | –
CO[C@]1(NC(=O)CSC(F)F)C(=O)N2C(C(=O)O)=C(CSc3nnnn3CCO)CO[C@H]21 | 2.78% [at 42.5 µM] | –
C[C@@]12CCC[C@H]1[C@@H]1CC[C@H]3C[C@@H](O)CC[C@]3(C)[C@H]1CC2 | -0.0259% [at 42.5 µM] | –
CC(=O)OCC[N+](C)(C)C | -4.48% [at 42.5 µM] | –
O=C(CCCN1CC=C(n2c(=O)[nH]c3ccccc32)CC1)c1ccc(F)cc1 | 5.1% [at 42.5 µM] | –
CC/C=C1/OC(=O)c2ccccc21 | -5.38% | –
NC1[C@H]2CN(c3nc4c(cc3F)c(=O)c(C(=O)O)cn4-c3ccc(F)cc3F)C[C@@H]12 (stereo not given in full) | -1.3% [at 42.5 µM] | –
CC(=O)N/N=C/c1ccc([N+](=O)[O-])o1 | -12.9% [at 42.5 µM] | –
COc1cc(C(=O)NCCCCCC(=O)O)cc(OC)c1OC | 4.75% [at 42.5 µM] | –
O=C(OC(=O)c1ccccc1)c1ccccc1 | -2.28% | –
Brc1cc2ccccc2c2ccccc12 | -9.37% | –
C/C=C(/C(=C/C)c1ccc(O)cc1)c1ccc(O)cc1 | -0.988% [at 42.5 µM] | –

SMILES | activity change, negative = inhibition | Potency
Cc1cscn1 | 9.55% | –
OCCOCC#CCOCCO | -1.99% | –
CO/N=C(/C(=O)N[C@@H]1C(=O)N2C(C(=O)O)=C(COC(N)=O)CS[C@H]12)c1ccco1 | 1.88% | –
Nc1nnc(-c2ccc([N+](=O)[O-])o2)o1 | 1.97% | –
CCC(=O)OC | -1.64% | –
O=C(O)c1ccc(OCCCOc2ccc(C(=O)O)cc2)cc1 | -1.62% [at 42.5 µM] | –
Cc1cc(=O)c2c(O)c3c(O)cc(=O)c4c3c3c(cc(O)c1c23)C(C)(C)C=4O | 3.66% [at 19 µM] | –
CCC1NC(=O)c2cc(S(N)(=O)=O)c(Cl)cc2N1 (stereo not given) | -3.03% [at 42.5 µM] | –
CS(=O)(=O)c1ccc(-c2cn3ccccc3n2)cc1 | – | 2110 nM (active)
Cc1ccc(C(C)(C)O)cc1 | -1.34% | –
CC(CO)CO | 5.84% | –
C[C@@H]1CN(CCCn2c3ccccc3c3ccccc32)C[C@H](C)N1 | 3.79% [at 42.5 µM] | –
CN1CCCN=C1COC(=O)C(O)(c1ccccc1)C1CCCCC1 (stereo not given) | 3.78% [at 42.5 µM] | –
CCOC(=O)c1ccccc1C(=C1C=C(Br)C(=O)C(Br)=C1)c1cc(Br)c(O)c(Br)c1 | 0.461% [at 42.5 µM] | –
O=C(Cn1ccnc1[N+](=O)[O-])NCCO | 0.591% [at 42.5 µM] | –
CCCCN1CCCC1C(=O)Nc1c(C)cc(C)cc1C (stereo not given) | -3.36% [at 42.5 µM] | –
COc1ccccc1Oc1c(NS(=O)(=O)c2ccc(C(C)(C)C)cc2)nc(-c2ncccn2)nc1OCCO | 3.54% [at 42.5 µM] | –
CC(O)c1ccccc1 (stereo not given) | 0.513% | –
CC(C)(C)C(=O)C(=O)O | 2.12% | –
O=C1c2ccccc2C(=O)C1(O)O | 3.81% | –
